Bioassay records as filed in PubChem.
In the library only some 3.7% were active in any assay of this set; here they are far more common.
V-ATPase pHluor – regulators of yeast V-ATPase proton transport; S. cerevisiae, pHLuorin cytosolic pH fluorescence; response, % at 10 µM; AID 504577; 350,000 compounds, 0.37% hits; in the data active = response mostly above about 7.3%, no sharp cut-off; inactive = mostly below about 5.4%; note: actives read high
TIM10 inh – growth inhibitors of TIM10 yeast strain; S. cerevisiae TIM10 strain growth, BacTiter-Glo luminescence, 24 h; AID 463195; 330,000 compounds, 1.4% hits; inhibition, % at 10 µM;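 active = inhibition of 40% or more at the single tested concentration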;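 note: wild-type TIM10 isogenic control strain grown at permissive 25 °C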
PfHsp90 set2 – reduces growth (ATP signal) of yeast expressing P. falciparum Hsp90; S. cerevisiae expressing PfHsp90, BacTiter-Glo ATP, 48 h; yeast lacking PDR1 and PDR3 efflux regulators; inhibition, % at 9.4 µM; 310,000 compounds, 0.32% hits;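 active = every replicate shows inhibition above about 80%, whatever the replicate mean, limit read from the data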;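 note: 0% = DMSO neutral controls and 100% = 20 µM radicicol positive controls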
tim23-1 inh – growth inhibitors of tim23-1 mutant yeast; AID 463212; S. cerevisiae tim23-1 growth, BacTiter-Glo luminescence, 24 h; 330,000 compounds, 1.3% hits; inhibition, % at 20 µM;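 active = growth inhibition of the mutant yeast at or above 50%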;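 note: temperature-sensitive mutant grown at 25 °C; plate controls were DMSO-treated mutant yeast for no effect and medium wells lacking yeast for full effect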
tim10-1 inh – growth inhibitors of tim10-1 mutant yeast | S. cerevisiae tim10-1 ts strain growth, BacTiter-Glo, 24 h | inhibition, % at 20 µM | 330,000 compounds, 2.2% hits | AID 463190;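 active = inhibition of at least 40%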;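 note: mutant grown at 25 °C; 0% = DMSO wells with yeast and 100% = wells holding no yeast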
TIM10 conf – TIM10 yeast growth inhibition, confirmed | shares compounds with TIM10 inh | S. cerevisiae tim10 strain growth, BacTiter-Glo luminescence, 24 h | inhibition, % at 10 µM | 4,600 compounds, 63% hits;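 active = inhibition of yeast growth at or above a set limit in either of two replicates at 10 µM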;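 note: this counterscreen used the strain with wild-type TIM10; 0% = yeast with DMSO and 100% = medium wells lacking yeast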
Active calls of the source: *; / = not tested or not shown.

SMILES	V-ATPase pHluor	TIM10 inh	PfHsp90 set2	tim23-1 inh	tim10-1 inh	TIM10 conf
COC(=O)CNC(=O)CSc1nc2sc(-c3ccccc3)cc2c(=O)n1-c1ccccc1	3.7	45.3*	-7.5	26.5	29.1	38.0*
Cc1ccc(C)c(-n2[nH]c3c4c(ccc3c2=O)C(=O)c2ccccc2C4=O)c1	1.2	52.7*	11.6	46.4	25.5	73.2*
CN(C(=O)COC(=O)CCC(=O)c1ccc(Cl)cc1)c1c(N)n(Cc2ccccc2)c(=O)[nH]c1=O	-2.4	14.2	-2.0	4.2	7.4	/
O/N=C\c1ccc(-c2ccccc2)o1	2.5	8.6	-13.9	22.6	15.0	/
OC(CN1CCCCC1)Cn1c2ccc(Cl)cc2c2cc(Cl)ccc21 (configuration not stated)	-0.6	-25.7	2.4	-22.3	-10.4	/
Cc1cccc(Cn2ccc(NC(=O)c3ccc4c(c3)OCO4)n2)c1	6.4	40.5*	-17.8	36.6	33.4	34.4*
C=CCSc1nnc2c(n1)[nH]c1c(C)cccc12	1.8	47.3*	-8.7	46.3	39.9	37.1*
COc1ccccc1C(C)NC(=O)Cc1ccc(S(=O)(=O)N2CCOCC2)s1 (configuration not stated)	1.6	-3.4	-10.5	0.5	2.0	/
COc1ccc2nc(Sc3c([N+](=O)[O-])nc(C)n3Cc3ccccc3)[nH]c2c1	/	32.8	/	31.6	32.6	/
OCCCc1nc2ccccc2[nH]1	-2.9	-0.8	-15.5	-5.7	-0.9	/
CCOC(=O)Cc1csc(NC(=S)NC(=O)c2cc(OC)cc(OC)c2)n1	-1.4	6.4	5.3	1.1	15.6	/
OCC(Cc1ccccc1)Nc1c2ccccc2nc2ccccc12 (configuration not stated)	1.2	56.4*	-4.9	27.0	14.0	-6.9
COc1ccc(-c2sc(NC(C)=O)nc2-c2ccccc2)cc1	5.9	35.4	-3.8	32.7	28.4	/
COc1ccc(C2CC(=O)C(C=NCC(C)C)=C(O)C2)cc1 (configuration not stated)	-0.5	96.6*	-25.9	7.9	-9.1	1.4
COc1ccc(CNC(=S)Nc2cc(C)cc(C)c2)cc1	-1.2	41.0*	-3.4	14.6	26.7	-15.4
Cc1cc(CC(C)C)n(-c2nc3ccccc3c(=O)n2OCc2ccccc2)n1	-0.5	40.3*	/	38.3	34.0	36.9*
N#CC1=C(N)N(c2ccc(F)cc2)C2=C(C1c1ccc(O)cc1)S(=O)(=O)CC2 (configuration not stated)	4.0	/	-23.8	/	/	/
COc1ccc(N=Cc2nc(-c3ccccc3)oc2OC(=O)c2ccccc2)cc1	-2.5	50.3*	3.4	42.7	39.9	32.1*
Cn1ccnc1SCC(=O)Nc1cccc2ccccc12	-3.2	1.2	/	15.7	6.1	/
COc1ccc(C(=O)COC(=O)C2CCCN2C(=O)C23CC4CC(CC(C4)C2)C3)cc1 (configuration not stated)	-0.4	44.1*	-20.6	33.6	29.5	33.0*
CCn1c(-c2cc(-c3ccccc3)sc2N)n[nH]c1=S	-2.7	45.2*	-3.6	41.3	24.8	43.0*
S=c1[nH]nc(-c2ccc(Cl)cc2Cl)n1-c1ccccc1	-3.2	6.6	-10.6	21.9	14.5	/
CCOC(=O)C1=C(C)N(CCCC(=O)O)C(=O)NC1c1ccccc1OS(=O)(=O)c1ccccc1[N+](=O)[O-] (configuration not stated)	3.7	97.2*	-5.8	-4.3	-18.3	-10.6
CCN(CC)C(=O)Oc1ccc(Cl)c2cccnc12	2.8	-14.4	-6.8	-1.8	-0.7	/
Cc1ccc(-c2csc(NCCn3c(C)nc4cc(C(F)(F)F)ccc43)n2)cc1	0.4	17.3	-9.4	16.1	2.1	/
SMILES	V-ATPase pHluor	TIM10 inh	PfHsp90 set2	tim23-1 inh	tim10-1 inh	TIM10 conf
O=C1OCCC1=COCCCCCOC=C1CCOC1=O	-3.9	/	/	/	/	/
CNC(=O)c1cc2c(ccc3ccccc32)o1	4.6	61.3*	3.9	37.5	37.7	58.7*
COc1ccc(C2SCCN2S(=O)(=O)c2ccc(NC(C)=O)cc2)cc1 (configuration not stated)	9.0	31.6	22.6	37.5	27.9	/
COc1ccc(C2Nc3cccc4cccc(c34)N2)cc1	0.4	23.7	-5.1	37.6	24.4	/
O=C(Nc1ccc(S(=O)(=O)N2CCCC2)cc1)c1cc(F)c(F)cc1Cl	-2.3	40.6*	-11.9	36.5	37.6	32.8*
Cc1ccc2nc(-c3sc4nc(C)ccc4c3N)[nH]c2c1	-0.3	62.9*	-9.6	34.8	18.6	48.3*
O=C1C(=Cc2cccs2)C(=O)c2ccccc21	-4.7	11.1	8.1	43.9	21.6	/
O=C(Nc1ccc(Cl)cc1)c1ccc(S(=O)(=O)N2CCOCC2)cc1	5.1	0.7	-65.2	10.1	3.3	/
CCOC(=O)c1ccc2c(c1)nc(SCc1cn3ccsc3n1)n2CC	-1.0	44.4*	-2.7	34.8	23.3	34.3*
Cc1ccc(NC(=O)COC(=O)c2ccc3c(c2)C(=O)N(CCc2ccccc2)C3=O)c(C)c1	3.6	41.3*	-43.2	-27.0	0.9	-17.6
COCCCn1[nH]c2c3c(ccc2c1=O)C(=O)c1ccccc1C3=O	1.1	41.5*	-61.9	41.0	32.7	47.1*
O=C(Nc1ccc(S(=O)(=O)N2CCOCC2)cc1)c1ccc(Cl)s1	-0.9	40.9*	-0.8	32.5	36.0	30.4
COc1ccc(NC(=O)CSCC(=O)Nc2ccc(C)c(S(=O)(=O)N3CCCCCC3)c2)cc1	-0.8	-0.1	-1.6	14.6	17.2	/
COc1ccc(Cl)cc1NC(=O)CN(C)C1CCCCC1	3.4	23.7	8.7	6.4	13.6	/
CCOc1ncccc1C(=O)OCC(=O)NCc1cccs1	-0.7	3.5	-9.4	-2.6	9.9	/
Cc1ccc(NC(=S)Nc2ccc(OC(F)F)c(Cl)c2)cc1F	0.2	41.8*	12.2	40.5	37.0	35.7*
CC(C)(C)c1cc(NCCCn2ccnc2)n2ncc(-c3ccc(Cl)cc3)c2n1	1.8	60.3*	/	21.4	34.5	60.0*
COc1ccc(C(=O)N2N=C(c3cccc(OC)c3)CC2(O)C(F)(F)F)cc1 (configuration not stated)	-1.8	29.1	/	39.6	23.2	/
Cc1ccccc1N1CCN(C(=O)c2ccc(Oc3ccc(C(F)(F)F)cn3)cc2)CC1	1.0	47.2*	3.2	38.3	37.6	42.8*
COc1ccc(N2C(=O)C3C4c5ccccc5C(C=Nc5ccc(C)cc5C)(c5ccccc54)C3C2=O)cc1 (configuration not stated)	-3.4	53.5*	-30.2	46.0	34.0	45.0*
COc1cccc(NC(=O)c2ccc(CN3CCN(c4ccccc4)CC3)cc2)c1	6.4	51.1*	-26.9	26.0	26.6	20.6
Cc1ccc(-c2[nH][nH]c(=O)c(=O)c2N=Nc2ccccc2)cc1	-0.5	32.9	-8.0	25.4	0.2	/
CC(C)(C)C(=O)Nc1nnc(SCc2cccc(F)c2)s1	0.4	8.0	-4.0	30.3	2.8	/
O=C(O)c1cccc(-c2ccc(/C=N/NC(=O)C3COc4ccccc4O3)o2)c1 (configuration not stated)	0.0	-5.0	-22.0	16.3	-3.5	/
Cc1ccc(C2CC(C(F)(F)F)n3ncc(C(=O)NCc4ccco4)c3N2)cc1 (configuration not stated)	-1.6	47.5*	/	49.2	35.6	31.7*
CCC(C)NC(=O)COc1ccc(OCc2ccccc2)cc1 (configuration not stated)	3.4	41.6*	-46.3	13.4	25.8	33.5*
